Assay outcomes deposited in PubChem by National Center for Advancing Translational Sciences (NCATS).
This is one part of a sample in which hits are shown more often than they occur.
Cruzain inh noDet – qHTS Assay for Promiscuous and Specific Inhibitors of Cruzain (without detergent). Cruzipain (Trypanosoma cruzi), P25779. purified cruzain, Z-FR-AMC fluorescence, no detergent. Potency, µM, for the others: max response, negative = inhibition, hits mostly inhibitors. 200,000 tested, 2.3% active. AID 1476, 2009;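 also: plate controls were enzyme without inhibitor for no effect and buffer without enzyme for full effect; nearly all actives have a fitted effect of over 40% in size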
Target sequence (P25779 123-467 limits assumed): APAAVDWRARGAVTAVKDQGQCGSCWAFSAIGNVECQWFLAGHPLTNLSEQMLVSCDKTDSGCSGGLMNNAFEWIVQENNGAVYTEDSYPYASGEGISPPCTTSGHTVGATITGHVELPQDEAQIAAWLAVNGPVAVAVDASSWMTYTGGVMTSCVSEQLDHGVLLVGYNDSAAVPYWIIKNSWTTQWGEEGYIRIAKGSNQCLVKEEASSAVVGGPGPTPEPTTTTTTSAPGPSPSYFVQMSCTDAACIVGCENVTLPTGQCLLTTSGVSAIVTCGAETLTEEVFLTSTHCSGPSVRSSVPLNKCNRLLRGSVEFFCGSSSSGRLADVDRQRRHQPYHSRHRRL
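Detergent-free condition (0.00005% Triton X-100) in acetate buffer pH 5.5 with DTT. 1.5 nM enzyme and compound were pre-mixed 15 min, then 2 uM Z-FR-AMC substrate added; reaction progress from fluorescence change between first and third reads (60 s).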
NS1 function inh – qHTS Assay for Inhibitors of Influenza NS1 Protein Function; Potency, µM (top dose mostly 46.1 µM), without a hit: at the highest dose activity, positive = more growth; 270,000 tested, 0.4% active; calls by dose curve; also: actives are rising curves; nearly all actives have a fitted effect of over 50% in size
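OD600 was taken as the measure of yeast growth restored by compound in an NS1-expressing S. cerevisiae strain. Cells had been washed out of glucose medium and diluted 1:100 into galactose -URA medium, pH 6.0.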
Cruzain inh Det – qHTS Assay for Promiscuous and Specific Inhibitors of Cruzain (with detergent). Cruzipain (Trypanosoma cruzi), P25779. purified cruzain, Z-FR-AMC fluorescence, 0.01% Triton. Potency, µM, inactives show max response, negative = inhibition, most hits filed as inhibitors. 200,000 tested, 0.43% active;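 also: plate controls were neutral wells for no effect and buffer without enzyme for full effect; nearly all actives have a fitted effect of over 40% in size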
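Cysteine protease activity tested under reducing, mildly acidic conditions (100 mM sodium acetate pH 5.5, 5 mM DTT) plus 0.01% Triton X-100. Cruzain 1.5 nM; substrate Z-FR-AMC 2 uM; 15 min compound preincubation at room temperature.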
* = called active by the depositor. Unless noted, calls follow the shape of the dose curve; as a rule, active = well fitted curve in the direction sought with a large enough effect; inconclusive = small, poorly fitted or top-dose-only effect, or another doubt; inactive = no such curve, though single readings can be large; an effect the other way counts as inactive or inconclusive. Potency is read from the fitted curve at half-maximal effect.

Nc1nc2sc3c(c2c(=O)s1)CCCC3 was read as Cruzain inh noDet -1%, NS1 function inh -43% and Cruzain inh Det -11%.
For COC(=O)c1cc(OC)c(OC)cc1NC(=S)N1CCC(C(N)=O)CC1 the results were Cruzain inh noDet 8%, NS1 function inh -5% and Cruzain inh Det 3%.
`O=C(NC1CCCCC1)c1ccccc1NC(=S)NC(=O)C1CCC1` gave Cruzain inh noDet -12%, NS1 function inh 20% and Cruzain inh Det 2%.
CCc1ccc(C(=O)COC(=O)C(Cc2ccccc2)NC(=O)C2CCC(C)CC2)cc1 (stereo not given) was read as Cruzain inh noDet -15%, NS1 function inh 24% and Cruzain inh Det 7%.
Screening NC(=O)c1c(N)sc2c1CCC2 returned NS1 function inh 1%.
Screening CCOC(=O)c1c(N)sc2c1CCC1C(=O)N(C3CCCCC3)C(=O)C21 (stereo not given) returned Cruzain inh noDet -12%, NS1 function inh -3% and Cruzain inh Det -6%.
Screening O=C(NCc1cccnc1)C1CCCN(S(=O)(=O)c2ccc(Cl)cc2)C1 (stereo not given) returned Cruzain inh noDet -14%, NS1 function inh -11% and Cruzain inh Det 3%.
`CC1CCN(S(=O)(=O)N2CCCC(C(=O)NCc3ccccc3Cl)C2)CC1` (stereo not given) gave NS1 function inh -4%.
For Cc1nnc(SCc2nc3sc(C(=O)O)c(C)c3c(=O)[nH]2)s1 the results were NS1 function inh -4%.
O=c1/c(=C\c2ccc(O)cc2)sc2n1C(c1ccccc1)C(c1ccccc1)=NN=2 (stereo not given) was read as Cruzain inh noDet 25µM*, NS1 function inh inconclusive and Cruzain inh Det -3%.
Screening O=C(CN1C(=O)S/C(=C\C=C\c2ccccc2)C1=O)Nc1ccc(C(=O)O)cc1 returned NS1 function inh 0%.
CCCCc1cc(=O)oc2c(CN3CCCC3)c(O)ccc12 was read as Cruzain inh noDet inconclusive, NS1 function inh 6% and Cruzain inh Det 25µM*.
Cc1ccc(NC(=O)C(Cc2ccccc2)NS(=O)(=O)c2cccs2)cc1Cl (stereo not given) was read as Cruzain inh noDet 13µM* and Cruzain inh Det -1%.
Screening COc1ccc(-c2c(C)nc(N)nc2-c2ccc(OC)cc2O)cc1 returned NS1 function inh -4%.
`Cn1cccc1Cc1nnc(SCC(=O)Nc2cccc(F)c2)n1CCc1ccccc1` gave Cruzain inh noDet 16%, NS1 function inh inconclusive and Cruzain inh Det -6%.
CCOc1ccc(-c2nnc(SCC(=O)Nc3cc(C)ccc3OC)o2)cc1 was read as Cruzain inh noDet inconclusive and Cruzain inh Det 32µM*.
Screening CN(C)S(=O)(=O)c1ccc(C(=O)NCCSc2c(-c3ccc(Br)cc3)[nH]c3ccccc23)cc1 returned Cruzain inh noDet 25µM* and Cruzain inh Det 1%.
`O=C(Nc1ccc(Cl)cc1)c1ccc2c(c1)N(Cc1ccccc1)CCS2` gave Cruzain inh noDet 32µM* and Cruzain inh Det -11%.
Cc1ccccc1NC(=O)c1ccc(F)c(S(=O)(=O)NC2CCCC2)c1 was read as Cruzain inh noDet 7% and Cruzain inh Det 0%.
Screening Cc1sc2nc(CN3CCCC3)nc(N3CCN(S(=O)(=O)c4cccs4)CC3)c2c1C returned Cruzain inh noDet 16µM*, NS1 function inh 10% and Cruzain inh Det 0%.
For CN(C)c1ccc(C2(c3ccc(N(C)C)cc3)OC(=O)c3cc(N(C)C)ccc32)cc1 the results were Cruzain inh noDet 25µM* and Cruzain inh Det -5%.
Screening Cc1ccccc1C(=O)Nc1cccc(C#N)c1 returned Cruzain inh noDet -7%, NS1 function inh -9% and Cruzain inh Det -1%.
For COc1ccc(/C(N)=N/OC(=O)c2cc(-c3ccccc3)nc3ccccc23)cc1 the results were Cruzain inh noDet 20µM*, NS1 function inh 1% and Cruzain inh Det -2%.
Cc1cccc(C)c1OCc1nnc(SCC(=O)Nc2ccccc2F)o1 was read as Cruzain inh noDet -9%, NS1 function inh -19% and Cruzain inh Det -5%.
Cc1ccc(NC(=S)N(Cc2cccs2)Cc2cc3cc(C)cc(C)c3[nH]c2=O)cc1 was read as Cruzain inh noDet 25µM*, NS1 function inh 2% and Cruzain inh Det -4%.
For CCOC(=O)c1ccccc1NC(=O)Cn1c(=O)n(Cc2nc(C)no2)c(=O)c2ccccc21 the results were Cruzain inh noDet 11% and Cruzain inh Det -6%.
Screening O=[N+]([O-])c1cc(/C=N/N2CCN(C3c4ccccc4-c4ccccc43)CC2)ccc1Cl returned Cruzain inh noDet 13µM*, NS1 function inh 9% and Cruzain inh Det 4%.
For COC(=O)c1nc2n(n1)C(c1ccc(OC)c(OC)c1)C(C(=O)OC1CCCCC1)=C(C)N2 (stereo not given) the results were Cruzain inh noDet inconclusive, NS1 function inh -16% and Cruzain inh Det -5%.
`COc1ccccc1CNc1ccc(CNc2ncn[nH]2)cc1` gave NS1 function inh 2%.
For Cc1nc2ccc(S(=O)(=O)NC(C(=O)NCc3cccs3)C(C)C)cc2s1 (stereo not given) the results were Cruzain inh noDet -10%, NS1 function inh 0% and Cruzain inh Det -3%.
Cc1ccc(CN2CCSc3ccc(C(=O)NCc4ccc(OC(C)C)cc4)cc32)cc1 was read as Cruzain inh noDet 3% and Cruzain inh Det -5%.
Screening CCCC(C)C(=O)Nc1nc(C)c(-c2csc(Nc3cc(Cl)ccc3C)n2)s1 (stereo not given) returned Cruzain inh noDet 13µM*, NS1 function inh 19% and Cruzain inh Det 4%.
Screening CCCc1nc(C(C)(C)O)c(C(=O)OCc2oc(=O)oc2C)n1Cc1ccc(-c2ccccc2-c2nn[nH]n2)cc1 returned Cruzain inh noDet inconclusive and Cruzain inh Det -1%.
Screening O=C(c1ccc(CS(=O)(=O)c2ccc(Br)cc2)o1)N1CCC2(CC1)OCCO2 returned Cruzain inh noDet 4%, NS1 function inh 5% and Cruzain inh Det 4%.
`N=C(N)c1ccc(O)cc1` gave NS1 function inh -1%.
Cc1ccc(CN2CCSc3ccc(C(=O)Nc4ccc(Cl)cc4)cc32)cc1 was read as Cruzain inh noDet 7.9µM* and Cruzain inh Det -5%.
For O=C(CCS(=O)(=O)c1ccc(Br)s1)NCc1ccc2c(c1)OCO2 the results were Cruzain inh noDet -7%, NS1 function inh 1% and Cruzain inh Det -1%.
CCn1c(SCC(=O)N2CCCC2)nc2c(c1=O)SCC2 was read as NS1 function inh 10%.
For CCCC(=O)N1CCc2cc(OC)c(OC)cc2C1COc1ccc2c(C)cc(=O)oc2c1 (stereo not given) the results were Cruzain inh noDet -4% and Cruzain inh Det 3%.
For O=C(CNC(=O)OCc1ccccc1)Oc1ccc2ccc(=O)oc2c1 the results were NS1 function inh -5%.
For Cc1ccc(N2CC(=O)N(c3ccc(C)cc3)CC2=O)cc1 the results were NS1 function inh 5%.
